S2 tox – viability counter-screen for ATXN expression inhibitors; S2 cells (HEK-293 line with an ATXN2-luciferase reporter) viability, CellTiter-Fluor protease fluorescence, 24 h; Potency, µM (top dose mostly 56.7 µM), actives largely listed as cytotoxic; 400,000 compounds, 0.49% hits; further: potency means the concentration at half of the fitted maximal effect; nearly all actives have a fitted effect of over 40% in size
ATXN2 expr inh – ATXN2 expression inhibition; HEK-293 ATXN2-luciferase reporter, luminescence, 24 h; Potency, µM (series often up to 57 µM), for inactives: at the top dose activity change, negative = inhibition, usual class: inhibitors; 360,000 compounds, 0.72% hits; further: potency means the concentration at half of the fitted maximal effect; on the % scale 0 is the no-effect control and ±100 the full control effect; nearly all actives have a fitted effect of over 55% in size
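qHTS (up to 57 uM final) was run with 24 h compound exposure of reporter cells at 37 °C. Each well was multiplexed: SteadyGlo luminescence measured ATXN2-luciferase expression after a fluorogenic Gly-Phe-AFC viability readout (25 uM final).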
HepG2 viability – kills HepG2 cells in TGF-b inhibitor counter-screen; HepG2 CAGA-GFP viability, ATP luminescence, 18 h; Potency, µM (doses to about 46.1 µM), for inactives: top-dose activity change, negative = cytotoxicity, actives largely listed as cytotoxic; 410,000 compounds, 0.76% hits; AID 588856; further: potency means the concentration at half of the fitted maximal effect
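HepG2 CAGA-GFP cells (1000/well, DMEM with 1% FBS) received compound, then TGF-beta at 500 pg/mL final, and were incubated 18 hours at 37 degrees C. Viability was read by CellTiter-Glo luminescence. Media-only wells were set as complete cell-killing and DMSO as no toxicity.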
DRD3 agonist – D3 dopamine receptor (human) agonism | P35462 | D3R DiscoveRx beta-arrestin cells, luminescence, 90 min | max activation, % | 410,000 compounds, 0.58% hits | AID 652048; in the data active means max activation above about 30%; further: 0% is about no effect
Target sequence (P35462 whole entry, looked up): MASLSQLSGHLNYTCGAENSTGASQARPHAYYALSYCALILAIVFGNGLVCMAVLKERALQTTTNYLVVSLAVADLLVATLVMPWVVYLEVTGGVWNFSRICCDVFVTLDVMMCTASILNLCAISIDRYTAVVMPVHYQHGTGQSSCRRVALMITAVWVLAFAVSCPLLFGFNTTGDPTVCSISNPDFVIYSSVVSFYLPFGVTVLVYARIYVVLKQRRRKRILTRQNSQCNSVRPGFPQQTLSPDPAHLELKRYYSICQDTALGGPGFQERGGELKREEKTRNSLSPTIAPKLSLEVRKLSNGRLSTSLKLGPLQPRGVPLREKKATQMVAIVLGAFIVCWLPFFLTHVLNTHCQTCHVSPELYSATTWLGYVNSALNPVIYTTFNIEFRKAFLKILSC
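Agonist mode: compounds and dopamine controls were applied to plated cells for 90 min at 37 degrees C after an overnight attachment at 1500 cells/well. Luminescent read-out followed 30 - 60 minutes at room temperature with DiscoveRx detection reagent.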
TGFb SMAD3 inh – blocks TGF-b signaling; 410,000 compounds, 1.2% hits; HepG2 CAGA-GFP TGF-b/SMAD3 reporter, GFP fluorescence, 18 h; TGF-beta stimulated, 500 pg/mL final; Potency, µM (highest dose often 46.1 µM), for inactives: top-dose activity, negative = inhibition, actives largely listed as inhibitors; AID 588855; further: potency means the concentration at half of the fitted maximal effect; on the % scale 0 is the no-effect control and ±100 the full control effect; nearly all actives have a fitted effect of over 65% in size
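Smad-responsive CAGA-GFP expression was quantified in HEPG2 cells exposed to compounds and 500 pg/mL final TGF-beta for 18 h at 37 degrees C; unstimulated wells defined full inhibition.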
D3 antag – blocks the human D3 dopamine receptor. D3R cells, DiscoveRx beta-arrestin luminescence, antagonist mode; stronger effect = lower value. max response, negative = inhibition, %. 360,000 compounds, 2.5% hits. AID 652054; in the data active means max response below about -50%; inconclusive means no clear call, values can overlap the other calls; further: on the % scale 0 is the no-effect control and ±100 the full control effect
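Cells expressing the human receptor were seeded at 1500 cells/well, incubated overnight at 37 degrees C in 5% CO2, then exposed to library compounds with dopamine controls for 90 minutes at 37 degrees C before luminescent detection.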
Starred values were filed as active, the others as inactive; i = inactive; ? = inconclusive; · = no result given; ! = not confirmed by another sample. In the library only some 4.7% were active in any assay of this set; here they are far more common. Unless noted, the call rests on the fitted dose curve; in most records, active means well fitted curve in the direction sought with a large enough effect; inconclusive means small, poorly fitted or top-dose-only effect, or another doubt; inactive means no such curve, though single readings can be large; an effect the other way counts as inactive or inconclusive.

SMILES | S2 tox | ATXN2 expr inh | HepG2 viability | DRD3 agonist | TGFb SMAD3 inh | D3 antag
CCCNC(=O)c1ccc2c(c1)N=C(CCC)c1ccccc1S2 | ? | -37.0% | -27.7% | -11.2 | 8.91µM* | ·
Cc1ccc(F)cc1NC(=O)CCc1c(C)nn(-c2ccc(N3CCOCC3)nn2)c1C | i | 9.0% | -22.4% | -12.3 | -37.4% | ·
CCOC(=O)c1ccc(N2C(=O)c3[nH]nc(-c4ccc(C)cc4)c3C2c2cccc(F)c2)cc1 (configuration not stated) | ? | ? | 11.2µM* | 6.9 | ? | ·
CC#C[C@]1(O)CC[C@H]2[C@@H]3CCC4=CC(=O)CCC4=C3[C@@H](c3ccc(N(C)C)cc3)C[C@@]21C | i | 15.3µM*! | -23.1% | -16.4 | 0.1% | 0.0
O=C(NC(c1ccc(Cl)cc1)c1cnccn1)C1CCN(Cc2ccccc2)CC1 (configuration not stated) | i | -24.9% | 0.1% | -15.2 | 4.2% | 18.7
COc1ccc(NC(=O)NC2(C(=O)N3CCN4CCCC4C3)CCCCC2)cc1 (configuration not stated) | i | 7.7% | 7.3% | 31.1* | 8.5% | 1.4
COc1ccc2[nH]c(C)c(C(=O)CNc3nccs3)c2c1 | · | · | 13.8% | · | 8.2% | ·
COc1ccc(Cn2ccc3nc(C)c(C(=O)N4CCN(c5cc(C)ccc5C)CC4)cc3c2=O)cc1 | ? | ? | -19.6% | 3.7 | 15.8µM* | ·
O=C(Nc1nc2ccccc2[nH]1)c1ccc(OC(F)F)cc1 | i | -31.0% | -45.6% | 2.8 | -0.3% | 6.3
CC(C)CCC(CCNCc1ccccn1)c1ccc2c(c1)OCO2 (configuration not stated) | ? | · | 15.8µM* | -21.0 | ? | -23.1
COc1ccc(/C=C\c2onc(C)c2S(=O)(=O)N2CCC(C(=O)Nc3cccc(Cl)c3)CC2)cc1 | · | · | -34.7% | 61.6* | ? | ·
O=C(N/N=C/c1ccc(OCc2ccccc2)cc1)c1cc[n+](Cc2ccccc2)cc1 | i | 25.9% | 8.0% | -3.1 | 4.8% | -59.3*
Oc1c(C(c2ccc(Cl)cc2)N2CCCC2)cc(Cl)c2cccnc12 (configuration not stated) | i | · | 6.1% | -8.7 | 4.2% | -105.7*
Cc1cc(Nc2cccc(C(F)(F)F)c2)nc2ccc(NC(=O)Cc3ccc(Cl)cc3)cc12 | i | 20µM* | 10µM* | 1.5 | ? | ·
C=C[C@]1(C)C[C@@H](OC(=O)CSCCN(CC)CC)[C@]2(C)[C@H](C)CC[C@]3(CCC(=O)[C@H]32)[C@@H](C)[C@@H]1O | · | · | · | -24.5 | · | ·
Cc1ccc2nc(CNC(=O)c3cc(NC(=O)c4ccccc4)cc4ncn(C5CCCC5)c34)cn2c1 | i | · | · | · | · | ·
Cc1cc(NC(=O)CN2CCN(c3ccccn3)CC2)ccc1Br | i | · | -19.5% | 47.5* | -20.4% | -9.9
COC(=O)c1cc(=O)nc2sc3ccccc3n12 | i | 2.6% | -17.2% | 0.0 | -2.1% | -51.2*
COc1cc2c(NC3CCN(C(C)C)CC3)nc(N3CCCN(C)CC3)nc2cc1OCCCN1CCCC1 | · | · | 1.0% | · | ? | ·
Clc1ccc(CSc2nnc(CNc3cccc(Cl)c3)o2)cc1 | i | -19.1% | -45.3% | -21.2 | ? | -56.9*
CCOC(=O)C1=C(N)N2C(=O)CSC2=C(C(=O)OC)C1 | i | 0.2% | 1.5% | 5.3 | -20.2% | 19.0
CCCCCCOc1ccc(/C=C/C(=O)Nc2sc3c(c2C(=O)OC)CCC3)cc1OC | 14.1µM* | ? | -102.1% | -37.1 | 7.94µM* | ·
Cc1ccc2nc(-c3ccc(Cl)cc3)c(Cc3cccc(Cl)c3)n2c1 | 28.2µM* | ? | · | -7.1 | · | -13.6
Cc1ccc(C)c(OCCCN2CCCC2)c1 | i | -0.8% | -0.4% | -59.7 | -22.5% | ?
CCC(=O)c1ccccc1OCCN1CCN(Cc2ccccc2)CC1 | i | -21.6% | -2.8% | -18.3 | -1.6% | -83.5*
SMILES | S2 tox | ATXN2 expr inh | HepG2 viability | DRD3 agonist | TGFb SMAD3 inh | D3 antag
COc1ccc(S(=O)(=O)N2CCN(c3nc(-c4ccccc4)nc4ccccc34)CC2)cc1 | · | · | -34.4% | · | -20.3% | ·
COc1ccc(CNCCS(=O)(=O)NC2CCCCC2)cc1 | i | 5.7% | -11.2% | -43.9 | -26.8% | -52.7*
Cc1c(C=O)ccc(N(C)C)c1C | · | · | 4.7% | · | -1.2% | ·
S=C(NCCCc1cnc[nH]1)NCCCN(Cc1ccc(Cl)cc1)c1ccc(Br)cc1 | · | · | -92.1% | · | ? | ·
COc1ccc(C2NC(c3ccc(OC)cc3)C(C)C(=O)C2C)cc1 (configuration not stated) | i | 6.8% | -3.0% | 9.6 | 0.0% | -13.2
Oc1cccc(-c2nc3ncccn3c2Nc2cccc(C(F)(F)F)c2)c1 | ? | ? | -69.2% | 0.0 | 12.6µM* | ·
Cc1cc(C(Br)(Br)Br)nc2ccccc12 | · | · | 11.2µM* | · | ? | ·
CC12CCC(C(=O)Nc3ccc(Br)cn3)(OC1=O)C2(C)C (configuration not stated) | i | -13.4% | 4.47µM* | -3.8 | 0.0% | -5.8
O=C(c1ccccc1-n1cccn1)N1CCOc2ccc(CN3CCOCC3)cc2C1 | i | · | · | · | · | ·
CC(C)(Cc1ccccc1)NC(=O)C(=O)c1cn(CC(=O)N2CCOCC2)c2ccccc12 | i | 1.5% | 6.3% | -9.5 | 0.3% | -69.5*
O=C(CCSCc1cccc(Cl)c1)NCc1ccc(F)cc1Cl | · | · | -40.2% | 8.0 | ? | ·
CCOC(=O)C1CCCN(C(=O)c2cc3nc(-c4ccc5c(c4)OCO5)cc(C(F)(F)F)n3n2)C1 (configuration not stated) | i | ? | 3.5% | 120.4* | -4.2% | 46.7
Cc1cccc2nc(-c3cccnc3)c(Nc3ccc(C(C)C)cc3)n12 | 12.6µM* | 15.8µM* | -33.3% | 8.1 | ? | ·
Cc1ccnc(Nc2nc(-c3ccc(O)cc3O)cs2)c1 | ? | -33.5% | 11.2µM* | 1.7 | 11.2µM* | -13.4
C(=NN1CCCCCC1)c1ccccc1 | i | -7.5% | 3.3% | -0.3 | -8.4% | 1.4
C=C(C)C(=O)OCC(O)CO (configuration not stated) | i | 5.4% | · | · | · | ·

Source: PubChem BioAssay (National Center for Advancing Translational Sciences (NCATS))
